# Biological target: SKI
# Assay: pooled miR-30 sensor sort-seq; sequence = guide strand
# Details: shRNA
row,Sequence,sensor-assay potency score (higher = more potent)
1,TTCTTCTCGTTCTCGGCGCGGA,-0.778
2,TAGATGTGGAGCTCGTCGCACA,-1.04
3,TTACACTTGCCGAAGCACTCGT,0.441
4,TTGGTGATGAGCCCGCACGAGG,-1.78
5,TTTGGCTTCCTTGGTGTCCAGG,-1.03
6,TACGGTCTCGCAGCGCTCGGTG,-1.18
7,TTTCTCCTTCACGTCGTCCAGG,-1.07
8,TCTCACTCGCTGACACTGCGGG,-0.587
9,TACACTTGCCGAAGCACTCGTG,-0.466
10,TAGGAGTAGAAGCTGTCTCGGA,0.278
11,TCACTCGCTGACACTGCGGGGG,-0.224
12,TGGAGCTCGTCGCACACCGCGT,-1.77

# Biological target: SLAIN1
# Assay: as above
# Details: shRNA
row,Sequence,sensor-assay potency score (higher = more potent)
1,TTGAGGTGAATAATACTGTTGC,-0.0982
2,TTGAGTCAAAACTCTGACTATT,-1.16
3,TATGTCTTGATACAGATGCTGA,-0.777
4,TTGCCTGAGACTTTCTTCTTGC,0.429
5,TACATGTCCCTTTTTTTCCTGA,-0.235
6,TTCTTGAAATTCCATTTCCAGC,-1.69
7,TTTATTGCCAACGAAGGTCTTG,0.0936
8,TTCTTCGGAGCTTATCTCCATT,-0.767
9,TGAAGTAGAAGCATAATCTTGC,0.776
10,TTCTTCTTGCAGACGAGCCATG,-1.37
11,TATTTGAAGGAAAATACTGGGA,0.189
12,TATATTAAAACACAAAAGGGAA,-0.738

# Biological target: SLC10A3
# Assay: as above
# Details: shRNA
row,Sequence,sensor-assay potency score (higher = more potent)
1,TCTTGATGGTCAGCACCTCTGT,-1.25
2,TCTTCAGCAGGTGAGACCTTGA,-0.622
3,TCAAACTCCATCACAGAGCCAT,-0.169
4,TTAAGGGACCTGTGCCACCACC,-1.35
5,TAGAGGATTGGGTTTTCCGAGA,-0.917
6,TTCAGCAGGTGAGACCTTGATG,-1.03
7,TCTCCAATGCTCAAGTAGCGGC,-0.783
8,TTTTCTGAGTGCATAGTGCATG,-0.554
9,TAGTGCATGAGAACTTTGGTGG,0.0901
10,AAAGATAAGAGGCAGGAGCAGG,-0.888
11,TTGATGCAGAAGTCTCTCCGCT,-0.433
12,TTGGGTTTTCCGAGAAGTGGGC,0.0759

# Biological target: SLC10A7
# Assay: as above
# Details: shRNA
row,Sequence,sensor-assay potency score (higher = more potent)
1,AACAGTATGAGAACAAGGCTGA,0.508
2,TATTGTTGCAACAGCAATGTAG,0.00955
3,TTCTGCCTTGATACCATCCAAG,-1.16
4,TAAAAGCATAAAACTCAGCTGG,-0.225

# Reference: the OligoGym collection
